From PubChem BioAssay AID624169 (The Scripps Research Institute Molecular Screening Center, 2012)
About 2,400 (0.67%) of roughly 360,000 compounds were called active.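 How the source made its calls: active means activation above a run cutoff, the mean activation of all tested compounds plus 3 SD (cut at about 14% in these data); inactive means the rest.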 This excerpt belongs to a sample that is enriched for actives.

The molecules below were run against 5-hydroxytryptamine receptor 2A (Mus musculus) (UniProt P35363) (assay: activation of mouse 5-HT2A receptor – cell-based, luminescence, primary screen (AID 624169;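 further: 0% = plate median of compound wells and 100% = 30 µM serotonin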)). Conditions: CHO-K1 mHTR2A beta-arrestin complementation, at 7.6 µM, hits give high values, percent of 30 µM serotonin response.
5-hydroxytryptamine receptor 2A (Mus musculus), sequence (P35363 whole entry, looked up): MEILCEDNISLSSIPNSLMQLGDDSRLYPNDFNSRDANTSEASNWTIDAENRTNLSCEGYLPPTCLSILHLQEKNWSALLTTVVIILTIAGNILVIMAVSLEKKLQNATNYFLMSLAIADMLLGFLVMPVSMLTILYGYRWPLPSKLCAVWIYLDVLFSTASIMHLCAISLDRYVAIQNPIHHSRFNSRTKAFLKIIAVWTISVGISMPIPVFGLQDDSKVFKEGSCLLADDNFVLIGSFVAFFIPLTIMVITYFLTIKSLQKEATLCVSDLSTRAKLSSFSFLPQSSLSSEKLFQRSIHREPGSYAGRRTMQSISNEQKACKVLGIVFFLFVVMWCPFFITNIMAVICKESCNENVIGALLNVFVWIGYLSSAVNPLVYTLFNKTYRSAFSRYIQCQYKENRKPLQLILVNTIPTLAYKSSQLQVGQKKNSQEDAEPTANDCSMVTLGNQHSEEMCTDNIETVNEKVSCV

activation, active:
CC(Nc1ccccc1)c1cccnc1 (configuration not stated) 18.4%, CCOC(=O)/C=c1\s/c(=C\c2ccccc2OC)c(=O)n1CC(=O)N1CCOCC1 15.6%, COc1ccccc1Nc1nnc(SC(C)C(=O)NC2CC2)s1 (configuration not stated) 14.8%, Cc1cc(C)n(S(=O)(=O)c2cccc([N+](=O)[O-])c2)n1 18.4%, COC(=O)[C@@]1(Cc2ccc(F)cc2)[C@H]2c3cc(C(=O)N(C)C)n(CCc4c[nH]c5ccc(OC)cc45)c3C[C@H]2CN1C(=O)c1ccccc1 19.8%, COc1ccc(CNC(=O)c2ccc(NS(=O)(=O)c3ccc4[nH]c(=O)[nH]c4c3)cc2)cc1OC 16.1%, CCOc1ccc(/C(O)=C2\C(=O)C(=O)N(c3ccc(OC)cc3)C2c2ccccc2[N+](=O)[O-])cc1 (configuration not stated) 23.9%, O=C(CNCc1cccs1)Nc1cc(S(=O)(=O)N2CCCC2)ccc1Cl 17.4%, O=C(COC(=O)c1cc(S(=O)(=O)N2CCOCC2)ccc1F)NC1CC1 20.8%

activation, inactive:
COc1cc2sc(C)nc2cc1C -1.33%, Cn1c(=NC(=O)c2ccco2)sc2cccc(F)c21 2.52%, Cc1cccc(NC(=O)c2cc(S(=O)(=O)N3CCC4(CC3)OCCO4)ccc2F)c1 -2.45%, Cc1nc2ccccc2nc1CC(O)(c1ccccc1)c1ccccc1 1.95%, O=C(NCc1ccccc1Cl)C1CCN(S(=O)(=O)c2cccc3nonc23)CC1 0.64%, CC(=O)Oc1ccc2c(=O)oc(-c3ccc([N+](=O)[O-])cc3)nc2c1 6.81%, CC(C)NS(=O)(=O)c1ccc(CCC(=O)N2CCOCC2)cc1 -3.51%, Cc1ccc(C(=O)OCC(=O)N2CCCCCC2)cc1S(=O)(=O)N1CCOCC1 4.82%, CC(=O)N1CCN(C(=O)c2cc(-c3ccc(Cl)s3)nc3ccccc23)CC1 -0.1%, CCOC(=O)N1CCN(C(=O)C[C@@H]2C[C@@]3(C(=O)OC)CCCCC=C3N(CCC3=CCCCC3)C2=O)CC1 -5.86%, O=C(CCS(=O)(=O)c1cccc2nsnc12)N1CCN(c2ccccc2F)CC1 4.25%, Cc1cc(OCCN2CCCC2)cc(C(C)C)c1 -5.99%, COc1ccc(N2CCN(S(=O)(=O)c3cc4c5c(c3)C(C)C(=O)N5CCC4)CC2)cc1 (configuration not stated) 4.42%, COc1ccc(-c2nnc(SC(C)C(=O)NC3CC3)o2)cc1 (configuration not stated) -2.06%, CC1CC(=S)Nc2ccccc2N1Cc1ccccc1 (configuration not stated) -4.32%, O=C1Cc2cc(S(=O)(=O)Nc3cccc(F)c3)ccc2N1 -4.43%, O=C(CCC(=O)N1CCN(S(=O)(=O)c2ccc(Cl)cc2)CC1)NCc1cccc(C(F)(F)F)c1 -0.98%, O=C(Nc1cccc2c1CCCC2)C1CCN(C(=O)NC2CCCCC2)CC1 2.77%, COc1ccccc1/C=C/C(=O)NC(=S)N1CCOCC1 -0.42%, O=C(c1cc2ccccc2o1)N1CCN(Cc2ccccc2)CC1 -4.53%, O=C(c1ccco1)N(Cc1nc2ccccc2c(=O)[nH]1)C1CCCC1 3.03%, Cc1ccc(C(=O)Nc2ccccc2-c2ccccc2)cc1S(=O)(=O)Nc1ccccc1 5.68%, CC(=O)c1ccc(OCCCC(=O)Nc2ccc(C)c(S(=O)(=O)N3CCOCC3)c2)cc1 4.29%, Cc1ccccc1C(=O)N1CCC(C(=O)Oc2ccc(C#N)cc2)CC1 -3.91%, COc1ccc(Cn2c(=O)sc3ccccc32)cc1OC 8.35%, COc1ccc(N)cc1NC(=O)CN1CCOCC1 -3.94%, CN(C(=O)c1ccc(NC(=O)Cc2cccc(NC(=O)C3CCN(C(=O)c4ccccc4)CC3)c2)cc1)C1CC1 -6.22%, C#CCSc1nnc(-c2sc3ccccc3c2Cl)o1 3.02%, COC(=O)[C@@]1(Cc2ccc(F)cc2)[C@H]2c3cc(C(=O)N4CCCC4)n(C[C@H](O)CO)c3C[C@H]2CN1C(=O)c1ccccc1 3.75%, Cc1ccc(CCNC(=O)CN2C(=O)CSc3ccc(S(=O)(=O)N4CCOCC4)cc32)cc1 -3.24%, COc1ccc(CCNC(=O)C2CCCN2C(=O)Nc2ccccc2)cc1OC (configuration not stated) -3.12%, O=C(CN1CCC(O)(c2cccc(C(F)(F)F)c2)CC1)NCCc1ccccc1 -1.29%, Cc1cc(C(=O)OCC(=O)N2C(C)CCCC2C)c2ccccc2n1 (configuration not stated) 5%, Cc1ccc(C)c(NC(=O)C(c2ccccc2)N2CCN(CC(=O)NC3CC3)CC2)c1 (configuration not stated) 1.96%, CCOC(=O)c1sc(NC(=O)CSc2n[nH]c(CC)n2)nc1C -3.89%, C/C(=N\NC(=O)CSc1nc2ccccc2c(=O)n1-c1ccccc1C)c1cccs1 -1%, CCSCc1nc(N)nc(NCCc2ccccc2)n1 -1.03%, Cc1ccc(C(=O)NC2CC(C)(C)NC(C)(C)C2)c(C)c1 3.41%
